Measured values reported in PubChem BioAssay (Tox21).
Unmarked numbers belong to inactive results. Records with an inconclusive call do not appear. A call without a number means that no potency is given here. Activity calls are given as the source filed them. Unless noted, calls come from the whole dose curve.

What was measured:
[1] = Nuclear factor erythroid 2-related factor 2/antioxidant responsive element (Nrf2/ARE) small molecule agonists: qHTS cell viability counter screen in human keratinocytes (AID 1919968; active = well fitted curve in the direction sought with a large enough effect in the repeat runs; an effect the other way counts as inactive or inconclusive; note: nearly all actives have a fitted effect of over 55% in size; note: potency is the fitted concentration of half-maximal effect)
Summary of the method: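 KeratinoSens cells (HaCaT keratinocytes stably carrying an ARE-luciferase reporter) were seeded at 1,500 cells/well and rested 5 h at 37 C/5% CO2. They were then exposed to compounds in DMSO for 23 h. Viability was read by CellTiter-Fluor fluorescence after 1 h.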

[2] = Nuclear factor erythroid 2-related factor 2/antioxidant responsive element (Nrf2/ARE) small molecule agonists: luciferase reporter gene qHTS assay in human keratinocytes (AID 1919969); note: nearly all actives have a fitted effect of over 35% in size
[3] = biological target: KiSS-1 receptor (Homo sapiens) (UniProt Q969F8); assay: Human kisspeptin (KISS1R) small molecule agonists, calcium flux assay in KISS1R-HEK293 cells (AID 1920064; active = well fitted curve in the direction sought with a large enough effect in the repeat runs; an effect the other way counts as inactive or inconclusive)
Summary of the method: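 HEK293 cells stably expressing human KISS1R were plated 18 h at 37 °C, loaded with calcium dye for 1 h at 37 °C, then given compound by pin tool. Fluorescence (Ex/Em 480/540) was read kinetically for 3 min.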

[4] = G protein-coupled receptor (GPCR) small molecule agonists, calcium flux assay: HEK293 wild type cell line counter screen (AID 1920065)
Summary of the method: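 Cells were plated and cultured 18 h at 37 C/5% CO2, then loaded with calcium dye for 1 h at 37 C. Compounds in DMSO were pin-transferred in agonist mode, and fluorescence (Ex/Em 480/540) was read kinetically for 3 min at 1 s intervals.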

[5] = p53 small molecule agonists, cell-based qHTS assay with human liver microsomes (AID 1963577)
Summary of the method: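 Fluorescence of the beta-lactamase reporter in p53RE-bla cells, detected with LiveBLAzer substrate (2 h, room temperature, dark), served as the read-out after 16 h compound exposure at 37 C with human liver microsomes and NADPH, each 0.5 mg/mL final.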

[6] = p53 small molecule agonists, cell-based qHTS assay with rat liver microsomes (AID 1963578)
Summary of the method: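 Cells carrying a p53 response element–beta-lactamase reporter were plated and rested 5 h, then dosed with compound in DMSO plus rat liver microsomes and NADPH, each at 0.5 mg/mL final. After 16 h at 37 C, LiveBLAzer substrate was added for 2 h.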

[7] = p53 small molecule agonists, cell-based qHTS assay with human liver microsomes: qHTS cell viability counter screen (AID 1963579); note: nearly all actives have a fitted effect of over 45% in size
Summary of the method: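 Cytotoxicity counter screen: p53RE-bla, 4,000 cells/well; 5 h settle, 37 C/5% CO2; cpd + HLM 0.5 mg/mL + NADPH 0.5 mg/mL (final); 16 h, 37 C; CellTiter-Glo, 30 min RT, luminescence.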

[8] = p53 small molecule agonists, cell-based qHTS assay with rat liver microsomes: qHTS cell viability counter screen (AID 1963580); note: nearly all actives have a fitted effect of over 45% in size
Summary of the method: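 Viability is assessed in parallel with the p53 reporter read: HCT-116 p53RE-bla cells receive compounds plus rat microsomes and NADPH (0.5 mg/mL final apiece), incubate 16 h at 37 C, and then CellTiter-Glo luminescence is recorded.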

[9] = p53 small molecule agonists, cell-based qHTS assay: qHTS cell viability counter screen (AID 1963581); note: nearly all actives have a fitted effect of over 45% in size
Summary of the method: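 p53RE-bla HCT-116 cells were exposed to compounds for 16 h at 37 C; after the beta-lactamase FRET read in the same wells, CellTiter-Glo was added and luminescence (intracellular ATP) read after 30 min at room temperature.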

[10] = p53 small molecule agonists, cell-based qHTS assay (AID 1963582; active = well fitted activation curve with a large enough effect in the signal ratio in the repeat runs, not every such curve was filed as active; the % refers to the signal ratio)
Summary of the method: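 p53RE-bla beta-lactamase reporter cells rested 5 h at 37 C/5% CO2, then received compounds in DMSO by pin transfer and were incubated 16 h at 37 C. LiveBLAzer B/G FRET substrate was loaded for 2 h at room temperature before fluorescence reading.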

[11] = biological target: 5-hydroxytryptamine receptor 2A (Homo sapiens) (UniProt P28223); assay: 5-hydroxytryptamine receptor 2A (HTR2A) small molecule antagonists, cell-based qHTS assay (AID 1963586); note: nearly all actives have a fitted effect of over 45% in size; note: potency is the fitted concentration of half-maximal effect
Summary of the method: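 Antagonist-mode intracellular calcium assay: DOI (4 nM) added after 5 min compound pre-incubation at room temperature to dye-loaded HTR2A-CHO cells. Fluorescence followed for 3 min, sampled every second.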

[12] = biological target: 5-hydroxytryptamine receptor 2A (Homo sapiens) (UniProt P28223); assay: 5-hydroxytryptamine receptor 2A (HTR2A) small molecule agonists, cell-based qHTS assay (AID 1963587); note: nearly all actives have a fitted effect of over 30% in size
Summary of the method: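 CHO cells stably expressing human HTR2A, plated 18 h, loaded with calcium dye 1 h at 37 C. Agonist mode: compounds added and intracellular calcium fluorescence recorded kinetically for 2 min at 1 sec intervals.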

[13] = biological target: Muscarinic acetylcholine receptor M1 (Homo sapiens) (UniProt P11229); assay: Cholinergic receptor muscarinic 1 (CHRM1) small molecule antagonists, cell-based qHTS assay (AID 1963588); note: nearly all actives have a fitted effect of over 40% in size; note: potency is the fitted concentration of half-maximal effect
Summary of the method: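 CHRM1-CHO calcium-flux assay, antagonist mode. Cells were seeded 18 h, dye-loaded 1 h at 37 C and given compound for 5 min at RT, then acetylcholine was added at 50nM. FDSS fluorescence was read 3 min; 15 concentrations, three runs.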

[14] = biological target: Muscarinic acetylcholine receptor M1 (Homo sapiens) (UniProt P11229); assay: Cholinergic receptor muscarinic 1 (CHRM1) small molecule agonists, cell-based qHTS assay (AID 1963589); note: nearly all actives have a fitted effect of over 35% in size
Summary of the method: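 CHO cells stably expressing human CHRM1, seeded 18 h at 37 C/5% CO2, dye-loaded 1 h at 37 C, then given compound in agonist mode; intracellular calcium fluorescence read kinetically at 1 s intervals. Fifteen concentrations, three independent runs.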

[15] = cAMP Responsive Elements (CRE) small molecule agonists, cell-based qHTS assay (AID 1963590)
Summary of the method: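 CRE-bla HEK 293T cells in DMEM with 10% dialyzed FBS, NEAA, pyruvate and 25 mM HEPES were plated 18 h at 37 C/5% CO2, then exposed to compounds in DMSO for 3 h before LiveBLAzer B/G FRET substrate addition.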

[16] = biological target: Beta-2 adrenergic receptor (Homo sapiens) (UniProt P07550); assay: Adrenergic beta2 receptor (ADRB2) small molecule antagonists, cell-based qHTS assay (AID 1963592); note: series mostly up to about 92 µM; nearly all actives have a fitted effect of over 50% in size
Summary of the method: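 Cells (CHO, stable ADRB2 overexpression) incubated 18-20hr at 37C; compounds added from DMSO; agonist mix (1nM isoproterenol, 100uM IBMX, 25uM Ro-20-1724) added; 0.5hr RT; d2-cAMP and anti-cAMP-cryptate added; 1hr RT; 665/615 nm read.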

[17] = biological target: D(2) dopamine receptor (Homo sapiens) (UniProt P14416); assay: Dopamine D2 receptor (DRD2) small molecule agonists, cell-based qHTS assay (AID 1963594); note: nearly all actives have a fitted effect of over 35% in size
Summary of the method: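 HEK293 cells stably expressing human DRD2, pre-treated with PDE inhibitor Ro20-1724 (0.1 mM final) and compound 10 min at room temperature, then stimulated with NKH477 (200nM […]) for 30 min. cAMP read by HTRF (665/620 nm).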

[18] = biological target: D(2) dopamine receptor (Homo sapiens) (UniProt P14416); assay: Dopamine D2 receptor (DRD2) small molecule antagonists, cell-based qHTS assay (AID 1963595; active = well fitted inhibition curve with a large enough effect in the signal ratio in the repeat runs, with a control signal flat; the % refers to the signal ratio; note: potency is the fitted concentration of half-maximal effect)
Summary of the method: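 HEK293 cells stably expressing DRD2 were preincubated with 0.1 mM Ro20-1724, then with compound for 10 min at room temperature. Cells were stimulated with 200 nM NKH477 plus 12 nM quinpirole for 30 min, and cAMP was read by HTRF.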

[19] = biological target: Gonadotropin-releasing hormone receptor (Homo sapiens) (UniProt P30968); assay: Human gonadotropin-releasing hormone receptor (GnRHR) small molecule agonists, calcium flux assay in GnRHR-HEK293 cells (AID 1920063); note: nearly all actives have a fitted effect of over 35% in size
Summary of the method: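 HEK293 cells stably expressing human GnRHR were plated 18 h at 37 °C, loaded with calcium dye 1 h at 37 °C, then given compound in agonist mode; fluorescence (Ex/Em 480/540) read kinetically for 3 min at 1 s intervals.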

[20] = cAMP Responsive Elements (CRE) small molecule antagonists, cell-based qHTS assay (AID 1963591; active = well fitted inhibition curve with a large enough effect in the signal ratio in the repeat runs, not every such curve was filed as active; the % refers to the signal ratio)
Summary of the method: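 CRE-bla HEK293T cells were plated 18 h at 37 °C/5% CO2, pinned with compound in DMSO, then stimulated with NKH477 at 0.25 uM final for 3 h. LiveBLAzer B/G FRET substrate was added and plates incubated 2 h at room temperature.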

Sequence of D(2) dopamine receptor (Homo sapiens) (P14416 whole entry, looked up): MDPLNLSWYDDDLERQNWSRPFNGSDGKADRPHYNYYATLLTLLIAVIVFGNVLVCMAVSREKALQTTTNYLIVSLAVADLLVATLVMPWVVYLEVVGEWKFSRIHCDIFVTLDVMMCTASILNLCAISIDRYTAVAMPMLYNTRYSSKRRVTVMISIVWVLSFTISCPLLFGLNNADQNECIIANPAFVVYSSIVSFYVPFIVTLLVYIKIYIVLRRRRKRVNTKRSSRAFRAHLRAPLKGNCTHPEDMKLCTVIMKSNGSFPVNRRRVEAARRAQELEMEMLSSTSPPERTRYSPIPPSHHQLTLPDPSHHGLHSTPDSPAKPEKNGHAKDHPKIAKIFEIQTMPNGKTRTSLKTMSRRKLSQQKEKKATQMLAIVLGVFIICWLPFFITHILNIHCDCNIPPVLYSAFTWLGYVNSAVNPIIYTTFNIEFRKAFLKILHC
Sequence of Beta-2 adrenergic receptor (Homo sapiens) (P07550 whole entry, looked up): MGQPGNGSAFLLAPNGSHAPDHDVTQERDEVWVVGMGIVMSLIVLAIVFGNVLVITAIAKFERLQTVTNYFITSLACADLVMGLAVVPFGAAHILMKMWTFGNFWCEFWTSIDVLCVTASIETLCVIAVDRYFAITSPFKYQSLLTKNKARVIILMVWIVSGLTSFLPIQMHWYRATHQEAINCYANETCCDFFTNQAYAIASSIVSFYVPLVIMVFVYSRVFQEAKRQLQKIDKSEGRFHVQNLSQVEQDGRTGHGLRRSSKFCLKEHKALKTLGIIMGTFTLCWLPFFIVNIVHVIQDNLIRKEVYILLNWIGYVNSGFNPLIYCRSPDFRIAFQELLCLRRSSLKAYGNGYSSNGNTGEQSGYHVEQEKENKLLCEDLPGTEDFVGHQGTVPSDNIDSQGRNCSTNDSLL
Sequence of 5-hydroxytryptamine receptor 2A (Homo sapiens) (P28223 whole entry, looked up): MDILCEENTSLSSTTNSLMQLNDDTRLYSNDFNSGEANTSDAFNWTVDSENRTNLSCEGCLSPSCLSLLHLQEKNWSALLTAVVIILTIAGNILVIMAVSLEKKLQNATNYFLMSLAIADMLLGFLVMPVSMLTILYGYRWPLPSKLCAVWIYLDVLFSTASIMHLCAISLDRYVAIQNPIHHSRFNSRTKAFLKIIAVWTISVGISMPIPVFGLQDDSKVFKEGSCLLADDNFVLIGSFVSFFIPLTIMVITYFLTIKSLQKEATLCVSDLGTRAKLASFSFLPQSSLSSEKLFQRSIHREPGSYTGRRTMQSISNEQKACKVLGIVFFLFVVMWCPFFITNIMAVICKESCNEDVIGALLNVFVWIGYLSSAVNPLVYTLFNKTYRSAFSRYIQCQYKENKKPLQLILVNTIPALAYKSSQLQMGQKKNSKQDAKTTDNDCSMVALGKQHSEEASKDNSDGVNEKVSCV
Sequence of KiSS-1 receptor (Homo sapiens) (Q969F8 whole entry, looked up): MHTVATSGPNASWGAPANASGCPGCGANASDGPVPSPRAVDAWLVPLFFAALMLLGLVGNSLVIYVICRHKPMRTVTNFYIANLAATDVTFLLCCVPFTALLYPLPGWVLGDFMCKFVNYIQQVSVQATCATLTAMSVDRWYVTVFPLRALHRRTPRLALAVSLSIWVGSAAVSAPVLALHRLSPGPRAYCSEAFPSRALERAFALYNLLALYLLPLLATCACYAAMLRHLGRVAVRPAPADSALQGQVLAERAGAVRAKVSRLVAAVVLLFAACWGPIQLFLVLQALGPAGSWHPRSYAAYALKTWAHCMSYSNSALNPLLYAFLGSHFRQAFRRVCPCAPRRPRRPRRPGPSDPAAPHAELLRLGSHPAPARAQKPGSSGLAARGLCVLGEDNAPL
Sequence of Muscarinic acetylcholine receptor M1 (Homo sapiens) (P11229 whole entry, looked up): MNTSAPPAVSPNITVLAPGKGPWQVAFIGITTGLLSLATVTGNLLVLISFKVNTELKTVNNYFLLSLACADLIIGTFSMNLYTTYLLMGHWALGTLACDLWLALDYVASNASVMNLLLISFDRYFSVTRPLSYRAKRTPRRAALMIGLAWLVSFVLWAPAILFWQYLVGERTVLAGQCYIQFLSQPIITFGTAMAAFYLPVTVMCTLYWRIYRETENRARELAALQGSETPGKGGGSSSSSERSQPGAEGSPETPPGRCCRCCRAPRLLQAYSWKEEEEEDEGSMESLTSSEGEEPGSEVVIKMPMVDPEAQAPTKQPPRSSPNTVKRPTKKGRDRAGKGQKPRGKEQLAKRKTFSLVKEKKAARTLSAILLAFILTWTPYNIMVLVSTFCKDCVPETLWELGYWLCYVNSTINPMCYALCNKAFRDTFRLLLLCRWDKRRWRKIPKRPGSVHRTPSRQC
Sequence of Gonadotropin-releasing hormone receptor (Homo sapiens) (P30968 whole entry, looked up): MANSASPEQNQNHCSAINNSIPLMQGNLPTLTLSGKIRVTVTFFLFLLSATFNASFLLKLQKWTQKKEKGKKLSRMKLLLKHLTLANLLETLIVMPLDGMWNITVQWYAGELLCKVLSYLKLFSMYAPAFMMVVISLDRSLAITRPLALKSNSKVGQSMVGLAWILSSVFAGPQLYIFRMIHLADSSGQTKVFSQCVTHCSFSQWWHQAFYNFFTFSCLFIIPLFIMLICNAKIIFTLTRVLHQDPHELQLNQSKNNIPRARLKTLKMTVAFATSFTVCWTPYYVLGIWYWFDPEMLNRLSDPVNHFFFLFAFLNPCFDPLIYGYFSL

| Structure (SMILES) | Potency [1] | Potency [2] | outcome [3] | outcome [4] | Potency [5] | Potency [6] | Potency [7] | Potency [8] | Potency [9] | Potency [10] | Potency [11] | Potency [12] | Potency [13] | Potency [14] | Potency [15] | Potency [16] | Potency [17] | Potency [18] | Potency [19] | Potency [20] |
| --- | --- | --- | --- | --- | --- | --- | --- | --- | --- | --- | --- | --- | --- | --- | --- | --- | --- | --- | --- | --- |
| Nc1cc(S(=O)(=O)O)ccc1O | inactive | inactive | inactive | inactive | inactive | inactive | inactive | inactive | inactive | inactive | inactive | inactive | inactive | inactive | inactive | inactive | inactive | inactive | – | – |
| O=C(O)c1ccc(Cl)c(Cl)c1 | inactive | inactive | – | – | – | inactive | inactive | – | – | inactive | inactive | inactive | inactive | inactive | – | inactive | – | inactive | inactive | inactive |
| CCCc1ncc(C(=O)O)s1 | inactive | inactive | inactive | inactive | inactive | inactive | inactive | inactive | inactive | inactive | inactive | inactive | inactive | inactive | inactive | – | inactive | inactive | – | inactive |
| O=C(O)c1ccccc1Cl | inactive | inactive | inactive | inactive | inactive | inactive | inactive | inactive | inactive | inactive | inactive | inactive | inactive | inactive | inactive | inactive | inactive | inactive | – | – |
| Cc1cc(CC(=O)O)c(C)n1-c1ccc(Cl)cc1 | inactive | inactive | inactive | inactive | inactive | inactive | inactive | inactive | inactive | inactive | inactive | inactive | inactive | inactive | – | inactive | – | – | – | – |
| CC1=CC(=O)CC(C)(C)C1(O)/C=C/C(C)=C\C(=O)O (stereo not given) | inactive | inactive | inactive | inactive | inactive | inactive | inactive | inactive | inactive | inactive | inactive | inactive | inactive | inactive | inactive | inactive | inactive | inactive | – | – |
| CN1CCN(C2Cc3ccccc3Sc3ccc(Cl)cc32)CC1 (stereo not given) | 29.8 µM (active) | inactive | inactive | inactive | inactive | inactive | inactive | inactive | inactive | – | 41 nM (active) | – | 65 nM (active) | inactive | – | – | inactive | 133 nM (active) | – | inactive |
